mHTT CaM bind = mutant huntingtin-calmodulin interaction inhibitors – biochemical, AlphaScreen, primary screen; P42858; AlphaScreen His-mHTT/GST-CaM binding, luminescence; inhibition, % at 15 µM; 3.6% of 190,000 active
Target sequence (P42858 whole entry, looked up, change not shown): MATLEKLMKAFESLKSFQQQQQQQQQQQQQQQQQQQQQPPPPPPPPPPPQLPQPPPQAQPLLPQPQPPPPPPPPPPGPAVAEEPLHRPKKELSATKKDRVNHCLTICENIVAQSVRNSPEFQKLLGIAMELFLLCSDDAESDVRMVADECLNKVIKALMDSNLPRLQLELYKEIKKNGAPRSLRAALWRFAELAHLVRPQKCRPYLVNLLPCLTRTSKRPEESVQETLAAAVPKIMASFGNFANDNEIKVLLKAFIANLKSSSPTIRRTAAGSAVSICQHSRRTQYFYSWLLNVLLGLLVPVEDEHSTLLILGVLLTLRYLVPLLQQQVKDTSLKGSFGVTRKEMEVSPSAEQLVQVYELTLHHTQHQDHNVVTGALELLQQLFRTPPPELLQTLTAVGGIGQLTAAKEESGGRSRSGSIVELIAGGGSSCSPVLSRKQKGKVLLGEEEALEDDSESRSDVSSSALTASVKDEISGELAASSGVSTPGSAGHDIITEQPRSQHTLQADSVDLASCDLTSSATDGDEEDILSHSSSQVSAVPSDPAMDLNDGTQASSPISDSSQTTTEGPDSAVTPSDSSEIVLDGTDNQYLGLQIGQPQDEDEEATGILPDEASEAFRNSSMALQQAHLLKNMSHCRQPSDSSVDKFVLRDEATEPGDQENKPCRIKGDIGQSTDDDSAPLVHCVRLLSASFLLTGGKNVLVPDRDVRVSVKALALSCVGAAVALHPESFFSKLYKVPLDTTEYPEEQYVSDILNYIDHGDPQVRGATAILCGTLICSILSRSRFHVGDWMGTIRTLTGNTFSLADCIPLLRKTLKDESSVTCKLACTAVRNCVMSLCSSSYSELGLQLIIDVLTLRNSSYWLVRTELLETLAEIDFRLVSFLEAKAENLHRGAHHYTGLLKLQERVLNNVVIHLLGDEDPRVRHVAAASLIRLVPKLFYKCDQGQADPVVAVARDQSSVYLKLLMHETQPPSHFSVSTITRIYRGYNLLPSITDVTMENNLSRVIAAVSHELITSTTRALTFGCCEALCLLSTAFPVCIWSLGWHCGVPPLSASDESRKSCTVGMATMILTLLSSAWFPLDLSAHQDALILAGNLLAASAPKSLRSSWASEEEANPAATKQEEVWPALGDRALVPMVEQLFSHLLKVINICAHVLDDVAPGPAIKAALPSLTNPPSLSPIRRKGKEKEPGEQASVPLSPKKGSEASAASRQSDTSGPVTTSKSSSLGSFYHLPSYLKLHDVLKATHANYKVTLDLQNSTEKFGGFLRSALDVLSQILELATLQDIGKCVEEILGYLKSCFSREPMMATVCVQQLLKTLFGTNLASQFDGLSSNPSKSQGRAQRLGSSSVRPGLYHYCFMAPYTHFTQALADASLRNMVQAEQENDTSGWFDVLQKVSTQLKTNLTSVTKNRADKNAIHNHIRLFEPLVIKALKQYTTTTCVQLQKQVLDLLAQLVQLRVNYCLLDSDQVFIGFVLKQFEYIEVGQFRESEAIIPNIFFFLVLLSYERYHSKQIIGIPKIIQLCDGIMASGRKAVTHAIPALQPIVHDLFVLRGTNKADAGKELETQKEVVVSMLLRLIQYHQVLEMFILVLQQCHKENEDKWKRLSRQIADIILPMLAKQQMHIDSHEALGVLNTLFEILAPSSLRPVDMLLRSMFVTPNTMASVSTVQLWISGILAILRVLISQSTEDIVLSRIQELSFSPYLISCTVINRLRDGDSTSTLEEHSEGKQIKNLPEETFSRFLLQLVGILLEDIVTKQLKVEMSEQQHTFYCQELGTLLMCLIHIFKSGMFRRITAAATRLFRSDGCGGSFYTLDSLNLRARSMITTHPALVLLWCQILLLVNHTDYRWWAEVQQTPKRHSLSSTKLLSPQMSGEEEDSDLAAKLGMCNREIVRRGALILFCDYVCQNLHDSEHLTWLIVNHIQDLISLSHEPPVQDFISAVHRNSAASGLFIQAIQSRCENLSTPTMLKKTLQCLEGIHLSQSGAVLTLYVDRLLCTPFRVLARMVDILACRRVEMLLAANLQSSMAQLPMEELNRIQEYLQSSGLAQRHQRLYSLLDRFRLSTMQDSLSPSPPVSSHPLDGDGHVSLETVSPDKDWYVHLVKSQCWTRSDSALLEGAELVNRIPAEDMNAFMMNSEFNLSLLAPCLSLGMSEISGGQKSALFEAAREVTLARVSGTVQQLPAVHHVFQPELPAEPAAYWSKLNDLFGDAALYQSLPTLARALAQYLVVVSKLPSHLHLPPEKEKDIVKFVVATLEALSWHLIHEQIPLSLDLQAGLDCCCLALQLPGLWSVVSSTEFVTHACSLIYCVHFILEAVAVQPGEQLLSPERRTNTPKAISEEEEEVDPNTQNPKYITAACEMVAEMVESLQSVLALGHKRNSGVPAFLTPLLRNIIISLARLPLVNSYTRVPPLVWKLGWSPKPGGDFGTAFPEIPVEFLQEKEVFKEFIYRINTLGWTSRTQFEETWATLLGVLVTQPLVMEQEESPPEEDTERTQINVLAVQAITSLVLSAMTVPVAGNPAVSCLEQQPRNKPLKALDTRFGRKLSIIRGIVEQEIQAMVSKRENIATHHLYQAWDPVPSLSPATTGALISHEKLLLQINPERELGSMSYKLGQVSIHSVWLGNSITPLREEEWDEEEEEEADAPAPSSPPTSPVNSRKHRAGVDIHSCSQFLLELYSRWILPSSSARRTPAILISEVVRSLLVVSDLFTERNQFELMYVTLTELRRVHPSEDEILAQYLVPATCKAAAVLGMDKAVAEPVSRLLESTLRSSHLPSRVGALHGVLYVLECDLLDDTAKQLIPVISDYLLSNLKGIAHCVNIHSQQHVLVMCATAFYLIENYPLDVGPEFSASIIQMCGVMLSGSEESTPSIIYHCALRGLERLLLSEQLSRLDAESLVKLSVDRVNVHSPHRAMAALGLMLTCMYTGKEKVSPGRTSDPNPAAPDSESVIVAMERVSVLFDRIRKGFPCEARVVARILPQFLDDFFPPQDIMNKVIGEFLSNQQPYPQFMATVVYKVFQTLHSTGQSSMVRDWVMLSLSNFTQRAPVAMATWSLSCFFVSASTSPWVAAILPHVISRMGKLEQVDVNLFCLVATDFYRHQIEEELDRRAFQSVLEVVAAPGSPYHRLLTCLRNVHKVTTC
Pf apPOL inh = Pf-apPOL inhibitors, biochemical, fluorescence. Plasmodium falciparum apicoplast DNA polymerase (apPOL). Recombinant Pf-apPOL, molecular beacon fluorescence, 1.5 h. inhibition, % at 10 µM. 0.25% of 210,000 active. AID 1794808, 2022
A number is an active result; i = inactive; nt = no result shown; + = active, no number. A selection: hits, their analogues and other compounds. The true share with any hit is near 3.5%. No stated cut-off is given here; in the data, active means inhibition above about 50%; inactive means the rest.

SMILES	mHTT CaM bind	Pf apPOL inh
COc1ccc(-n2cc(C(=O)N3CCN(c4ccccc4F)CC3)c3ccccc3c2=O)cc1	i	i
C=CCc1ccccc1OCC(O)CN1CCN(c2ccc(F)cc2)CC1 (stereo unspecified)	75	i
Cc1nc(N)sc1-c1csc(Nc2ccc([N+](=O)[O-])cc2)n1	98.7	i
O=C(O)c1cc(C=Nc2ccc3c(c2)OCCOCCOCCOCCO3)ccc1O	i	i
CCn1c(=O)c2ccnn2c2ccc(C(=O)Nc3ccccc3C)cc21	i	i
CC1CCCCN1C(=O)C1CC(=O)N(Cc2ccccc2F)C1 (stereo unspecified)	i	i
Cc1ccc(NC(=O)c2cc(S(=O)(=O)NC3CCCC3)ccc2F)cc1Cl	i	i
O=[N+]([O-])c1ccc(N=Cc2cc3c(cc2[N+](=O)[O-])OCO3)cc1	i	i
CN(C)c1ccc(/C=C/C=N/NC2=NS(=O)(=O)c3ccccc32)cc1	+	nt
CC1CCc2nc(NC(=O)c3ccc(S(=O)(=O)N(C)Cc4ccco4)cc3)sc2C1 (stereo unspecified)	i	i
N#CC1=C(N)N(c2ccc(Br)cc2F)C2=C(C(=O)CCC2)C1c1ccsc1 (stereo unspecified)	i	i
O=C(NCc1n[nH]c(=O)c2ccccc12)c1cccc2ccccc12	i	i
O=C1OCCN1C(=O)[C@H]1[C@H](c2ccc(Cl)cc2)C(c2ccc(F)cc2)=NN1c1ccccc1	72	i
CCn1c(C2CCN(S(=O)(=O)c3cccc4nsnc34)C2)nc2cccnc21 (stereo unspecified)	i	i
O=C(CSc1nc2ccc([N+](=O)[O-])cc2[nH]1)Nc1ccc(Cl)cc1	i	i
Cn1c(C2CCC(CNC(=O)COc3ccc(F)cc3)CC2)nc2ccccc21 (stereo unspecified)	i	i
COc1nc(N)c(C#N)c(-c2ccc3c(c2)OCO3)c1C#N	i	i
O=C(NC1CCCCC1)c1ccc(S(=O)(=O)N2CCCC2)cc1	i	i
COc1ccccc1-c1nc(C2CCN(C(=O)c3cc4ccccc4[nH]3)CC2)no1	100.2	i
CC(C)CC(NC(=O)c1ccco1)C(=O)O (stereo unspecified)	i	61.3
O=C(NC1CC1)c1ccc(OCC2CCCN(C(=O)C3CCCCC3)C2)cc1 (stereo unspecified)	i	i
COc1cccc(C2Sc3ccccc3NC3=C2C(=O)c2ccccc23)c1OC (stereo unspecified)	58	i
CCCC12CN3CC(C)(CN(C1)C3c1ccc(F)cc1)C2=O (stereo unspecified)	i	i
COc1ccc(C=C2SC(=S)N(CCc3ccc(O)cc3)C2=O)c(OC)c1	77.3	i
COc1cccc(CNC(=O)C2CN(C(=O)c3ccccc3)CC23CCCCC3)c1OC (stereo unspecified)	i	i
SMILES	mHTT CaM bind	Pf apPOL inh
Cc1ccc(N2CCN(Cc3nc(C(=O)NC4CC4)co3)CC2)cc1	92	i
CCOC(=O)NN=C1CCCC1	nt	i
C=CCn1c(-c2ccc(OC)c(OC)c2)csc1=Nc1ccccn1	i	i
O=C(NCCc1ccccc1)N1CCCC1c1nc(-c2ccccc2)no1 (stereo unspecified)	i	i
COc1ncc(C(=O)N2CCN(c3ccccc3F)CC2)cn1	i	i
CCOc1cc(/C=C2\SC(=N)N(c3nccs3)C2=O)ccc1OCCN1CCOCC1	51	i
C=CCn1c(SCC(=O)Nc2ccc(Br)cc2)nnc1-c1ccc(OC)cc1	i	i
Cc1noc(C)c1S(=O)(=O)N1CCC(c2ccncc2)CC1	i	i
N#Cc1ccc(NC(=O)c2sc3ccccc3c2Cl)cc1	nt	i
O=C(NCCc1c[nH]c2ccccc12)Nc1ccc(Cl)cc1	nt	i
Cc1cc(C)cc(NC(=O)c2ccc(C)cc2Cl)c1	i	i
Cc1cc(C)cc(NC(=O)CSc2cn(CCNC(=O)c3ccc(F)cc3)c3ccccc23)c1	78	i
Cn1c(C(=O)NCCN2CCCC2)cc2c1CCN(Cc1cccc(F)c1)C2	79.2	i
COc1ccc(C2/C=C\CC(OCc3ccccc3)CC(=O)N2Cc2cccc(F)c2)cc1 (stereo unspecified)	100	i
O=[N+]([O-])c1cccc(S(=O)(=O)C=C(Cl)Cl)c1	63	nt
Cc1ccc(CC(=O)N2CCCC2COc2ccc(C(=O)N3CCOCC3)cc2)cc1 (stereo unspecified)	i	i
O=C(Nc1cc(Cl)cc(Cl)c1)c1ccc(F)c(S(=O)(=O)NCc2ccc(F)cc2)c1	53.0	i
CC1=C/C(=C/c2ccc(-c3ccc([N+](=O)[O-])cc3)o2)C(=O)O1	i	i
COc1ccc(-c2n[nH]c(C)c2Oc2ccc(F)cc2)c(O)c1	i	i
COc1cc(C(=O)Nc2cc([N+](=O)[O-])ccc2C)cc(OC)c1OC	i	i
COC(CNC(=O)c1c[nH]c2ccc(S(=O)(=O)N(C)c3cc(C)ccc3C)cc2c1=O)OC	i	i
Cc1ccc(C(=O)N2CCCC2COc2ccc(C(=O)NC(C)C)cc2)cc1F (stereo unspecified)	i	i
Cc1nn(C)c2c(=O)n(CC(=O)NC3CCCCCC3)ccc12	i	i
CC(C)(C)c1ccc(C(=O)N2CCOCC2)cc1	i	i
CN(C1=NC(=O)/C(=C\c2ccc([N+](=O)[O-])cc2)S1)c1ccc(O)cc1	i	i
SMILES	mHTT CaM bind	Pf apPOL inh
Cc1ccc2c(c1)N(c1cc(Cl)ccc1C)C=C(C#N)S2(=O)=O	i	i
Cc1cccc(N(CC(=O)Nc2ccccc2Cl)S(=O)(=O)c2ccccc2)c1C	i	i
CCc1cc(-c2n[nH]c(C)c2-c2ccccc2)c(O)cc1O	68.6	i
CCNC(=O)c1cccc2c1CCN2C(=O)CC	100	i
O=C(Cc1nc(-c2ccccn2)n[nH]1)Nc1ccc(F)c(F)c1	86	i
CCn1cc(C(=O)NCCCN2CCN(C)CC2)c2cc(OC)c(OC)cc2c1=O	i	i
Cc1cc(C)cc(C(=O)NCc2[nH]nc3ccccc23)c1	i	i
CC(C)c1ccc(CN2CC(C(=O)Nc3nc4ccccc4s3)CC2=O)cc1 (stereo unspecified)	100.0	i
CC(=O)C(=C(/C)O)/C(C(C)=O)=C(\C)O	i	i
CC(=O)c1cccc(Nc2ncnc3c2cnn3-c2ccc(Cl)cc2)c1	i	i
CCCCC(=O)NC(c1ccc(Cl)cc1)c1ccc2cccnc2c1O (stereo unspecified)	i	i
O=C(Nc1nnc(-c2ccc(Br)s2)o1)c1cccs1	i	i
COc1cccc(N2C(=O)NC3CC2(C)Oc2ccc(Cl)cc23)c1 (stereo unspecified)	i	i
O=[N+]([O-])c1cccc(C=Nc2ccc(Cl)c(Cl)c2)c1O	i	i
O=C(NC1CCCCCC1)C1CCCN(C(=O)c2ccc(Cl)cc2)C1 (stereo unspecified)	i	i

Compound activity deposited in PubChem BioAssay by University of Kansas High Throughput Screening Laboratory.
